An excerpt weighted towards active compounds, which were near 8.1% of everything screened.
SW480 rereplic: inducers of DNA re-replication in SW480 colon cancer cells | SW480 DNA re-replication, Hoechst DNA content imaging, 48 h | Potency, µM (doses to about 46.1 µM), inactives show at the highest dose re-replication activation, hits mostly activators | actives 1.8% (n = 340,000) | AID 624297; note: % of control where 0% means no effect; nearly all actives have a fitted effect of over 55% in size
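Compounds, transferred as 23 nL by pin tool, were incubated with cells for 48 hr; DNA content per nucleus was then quantified by Hoechst staining and fluorescence plate imaging.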
ELG1 repair inh: ELG1-dependent DNA repair inhibition; HEK293T ELG1-luciferase reporter, luminescence, 16 h; DNA damage induced by 5-fluorouridine; Potency, µM (series often up to 46.1 µM), without a hit: at the highest dose activity change, negative = inhibition, usual class: inhibitors; actives 2.3% (n = 330,000); AID 504467; note: % is set by controls: 0 for no effect and ±100 for the full control effect; nearly all actives have a fitted effect of over 55% in size
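DMSO vehicle served as the neutral condition. Each well held 2,000 cells given 5-fluorouridine plus compound; after 16 hr at 37 °C/5% CO2, ONE-Glo was added and luciferase measured 30 min later.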
KB-V1 MDR tox: kills drug-selected multidrug resistant KB-V1 cells. KB-V1 MDR cells viability, CellTiter-Glo, 72 h. Potency, µM (doses to about 46.1 µM), hits mostly cytotoxic. actives 3.4% (n = 400,000). AID 1347076; note: % is set by controls: 0 for no effect and ±100 for the full control effect; nearly all actives have a fitted effect of over 60% in size
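qHTS viability screen in drug-selected KB-V1 MDR cells: 72 h compound treatment at 37 degrees C, ATP luminescence end point.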
MCF10A rerep: DNA re-replication induction in MCF 10a cells; AID 624296; MCF 10A DNA re-replication, Hoechst nuclear intensity, 48 h; Potency, µM (top dose mostly 46.1 µM), without a hit: at the top dose activity, positive = re-replication, actives largely listed as activators; actives 2.9% (n = 350,000); note: % of control where 0% means no effect; nearly all actives have a fitted effect of over 50% in size
KB-3-1 cytotox: KB-3-1 parental cell cytotoxicity; actives 1.4% (n = 400,000); KB-3-1 viability, CellTiter-Glo ATP luminescence, 72 h; Potency, µM (series often up to 46.1 µM), actives largely listed as cytotoxic; AID 1347075; note: % is set by controls: 0 for no effect and ±100 for the full control effect; nearly all actives have a fitted effect of over 60% in size
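Here the drug-naive KB-3-1 line serves as comparator for MDR sub-line selectivity; cells received compound titrations, 72 h at 37 °C, then CellTiter-Glo readout.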
* = called active by the depositor; i = inactive; ? = inconclusive; · = no result shown; [ ] = remark or other dose. Calls come from the whole dose curve; as a rule, active = well fitted curve in the direction sought with a large enough effect; inconclusive = small, poorly fitted or top-dose-only effect, or another doubt; inactive = no such curve, though single readings can be large; an effect the other way counts as inactive or inconclusive. Potency is the fitted concentration of half-maximal effect.

SMILES	SW480 rereplic	ELG1 repair inh	KB-V1 MDR tox	MCF10A rerep	KB-3-1 cytotox
Cc1cccc(C)c1NC(=O)CNC(=O)c1c(C)nn(-c2ccccc2)c1Cl	-2%	-11%	i	7%	i
Cc1ccc(C(=O)N2CCN(c3ccc(NC(=O)c4cccs4)cc3)CC2)cc1	-1%	9.2µM*	·	2%	·
O=c1nc2n(-c3ccccc3F)c3ccccc3cc-2c(=O)[nH]1	·	·	?	·	i
O=C(N/N=C/c1ccsc1)c1cc(-c2ccncc2)nc2ccccc12	7.3µM*	3%	8.2µM*	9.2µM*	2.6µM*
c1cncc(-c2cn(C[C@H]3CC[C@H](Cn4cc(-c5cccnc5)nn4)O3)nn2)c1	-7%	-2%	i	-1%	i
CCn1c(=O)c(C(=O)NCCc2ccc(OC)c(OC)c2)c(O)c2ccccc21	8%	9%	i	?	i
Cc1cc(C)c2c(c1)/C(=c1/sc3n(c1=O)CN(c1ccccc1)CN=3)C(=O)N2	-17%	?	16µM*	-7%	?
CCCCc1nnc(NC(=O)c2nc3nccc(C)n3n2)s1	3%	-3%	i	-33%	i
Cn1c(-c2ccccc2)cnc1NCc1ccccc1	?	26%	?	23%	?
CCSc1nnc(-c2cccc(S(=O)(=O)N(CC)CC)c2)n1Cc1ccccc1	5%	23µM*	?	?	i
O=C(Nc1ccc(-n2cccn2)cc1)C1CCCCN1Cc1cccc2c1OCO2 (stereo unspecified)	?	8.2µM*	?	3.7µM*	4.1µM*
Cc1cc(C(=O)NCC2COc3ccccc3O2)c2ccccc2n1 (stereo unspecified)	-2%	-6%	?	-6%	i
CCOc1ccc(C(=O)Nc2cc(-c3nc4ccccc4s3)ccc2OC)cc1	·	·	7.3µM*	·	?
O=C(COc1ccc2c(c1)CCC2)N1CCN(c2ccccc2F)CC1	-5%	6%	0.0037µM*	-3%	i
CCN1C(=O)[C@@H]2[C@@H](c3ccc(-c4ccc(OC)cc4)cc3)N3CCC[C@@]3(C(=O)OC)[C@@H]2C1=O	14%	-17%	i	?	i
CCN(c1ccc(OC)cc1)S(=O)(=O)c1ccc2c(c1)CCN2C(=O)CCC(=O)O	?	8%	i	0%	i
Cc1oc2ncn(CC(C)C)c(=O)c2c1C(=O)Nc1cccc(C(F)(F)F)c1	·	·	i	·	i
CCN(C(=O)CSc1nc2cc(C(=O)OC)ccc2c(=O)n1Cc1ccco1)c1cccc(C)c1	-9%	7.3µM*	?	-2%	i
COCc1cc(C)nc2sc(C(=O)Nc3ccccc3F)c(N)c12	12µM*	-4%	i	6.5µM*	?
CCOC(=O)C1CCCN(C(=O)CN2C(=O)c3ccccc3C2=O)C1 (stereo unspecified)	-2%	5%	i	0%	i
CCn1c(COc2ccc(=O)n(-c3ccccc3)n2)nnc1SCc1cccc(OC)c1	-8%	10%	16µM*	0%	i
O=C(Nc1ccc(Cl)c(Cl)c1)Nc1nnc(CSc2ccccc2)s1	?	?	15µM*	?	?
O=C(CCN1CCN(Cc2ccccc2)CC1)NNC(=O)Cc1ccc(Cl)c(Cl)c1	?	-8%	i	0%	?
CN1CCN(c2ccccc2NC(=O)c2ccc(-c3cccc(Cl)c3)o2)CC1	?	?	i	21µM*	?
Cc1ccc(-n2c3c(cc(C(=O)NC4CCSC4=O)c2=O)C(=O)CC(C)(C)C3)cc1 (stereo unspecified)	-2%	-12%	?	-14%	i
SMILES	SW480 rereplic	ELG1 repair inh	KB-V1 MDR tox	MCF10A rerep	KB-3-1 cytotox
CCCCn1c(SCC(=O)N2c3ccccc3CCc3ccccc32)nc2c1c(=O)n(C)c(=O)n2C	-2%	21µM*	?	9%	i
Cc1ccc(NC(=O)c2cnc3cc(C)ccn3c2=O)c(C)c1	·	·	i	·	i
COC(=O)c1ccc(CN2CCc3ccc(NC(=O)c4ccncc4)cc3C2)cc1	-4%	?	13µM*	?	?
CCn1ccc2cc(S(=O)(=O)N3CCCN(C(=O)Nc4cccc(Cl)c4)CC3)ccc21	·	·	10µM*	·	?
CCC(Sc1nnc2c3ccccc3n(CC)c2n1)C(=O)Nc1nnc(C(C)C)s1 (stereo unspecified)	·	·	i	·	i
COc1ccc(NC(=O)CCC2CCCCC2)cc1S(=O)(=O)N1CCCCC1	1%	?	3.3µM*	15%	5.2µM*
COc1ccc(OC)c(NC(=O)Cn2cc(C(=O)c3ccco3)c3ccccc32)c1	-2%	?	23µM*	4%	i
Brc1ccc(-c2nn3c(-c4ccccn4)nnc3s2)o1	-8%	-10%	18µM*	3%	?
Nc1c(C(=O)OCC2CCCO2)c2nc3ccccc3nc2n1C1CCCC1 (stereo unspecified)	27%	?	23µM*	?	?
COCCN=C1N[C@@H](c2cccc(C(F)(F)F)c2)C(C(=O)OC)=C(C)N1Cc1ccccc1	-2%	8%	i	1%	i
CCOC(=O)c1c(C)c(C(=O)NCc2ccco2)c(C)n1CC	3%	?	i	-1%	i
OC(c1ccc(Cl)c(Cl)c1)c1ncc(-c2cccc(F)c2)[nH]1 (stereo unspecified)	·	·	i	·	i
COc1ccc(OC)c(NC(=O)C2C3C=CC(C3)C2C(=O)NCc2cccnc2)c1 (stereo unspecified)	-6%	-8%	?	10%	i
Cc1ccc2nc(NC(=O)CNS(=O)(=O)c3ccc(Br)s3)sc2c1	-12%	5%	i	?	i
COC(=O)c1ccc(C(=O)OC)c(NC(=S)N2CCC(C(N)=O)CC2)c1	-40%	-2%	i	-3%	i
O=C1CSC(c2cn(-c3ccccc3)nc2-c2cc3ccccc3oc2=O)N1Cc1ccccc1 (stereo unspecified)	6%[9.22 µM]	21µM*	i	?	i
CNC(=O)c1sc(=S)n(-c2ccc(OC)cc2)c1N	1%	3%	?	-1%	i
O=C(CCCCCNc1nc(=S)[nH]c2ccccc12)NCCc1c[nH]c2ccccc12	0%	18µM*	?	?	i
O=C1N[C@@H](c2ccccc2)COC(=O)[C@@H](Cc2ccc(F)cc2)CC/C=C/C[C@@H]1CC(=O)N(CCO)Cc1ccccc1	-6%	26µM*	i	18%	i
COc1ccc(OC2C(=O)N(Cc3ccc(F)cc3)C2c2cc(OC)c(OC)c(OC)c2)cc1 (stereo unspecified)	0%	-10%	i	0%	i
COc1ccc2c(CCNC(=O)/C=C/c3ccc(OC)c(OC)c3)c[nH]c2c1	?	23µM*	?	?	?
COc1ccc(-c2nnc(-c3ccccc3)o2)cc1OC	-1%	?	i	-1%	i

Bioassay records (PubChem BioAssay)
